PubChem BioAssay (EPA / NIEHS)
Records with an inconclusive call do not appear. Calls of active or inactive are those of the source. Rule for the calls, unless noted: active = hit-call score of the fitted dose curve at least 0.9, where 1 is the maximum; inactive = score below 0.9.

Assays:
[1] = read-out: Protein phosphatase 2A (PPP2R4), PTPA (gene 5524); test: LTEA_HepaRG_PPP2R4: Life Technologies and Expression Analysis (LTEA) Assay for Protein phosphatase 2A (PPP2R4) using HepaRG (AID 2283522); conditions: mRNA level, 48 h; actives raise or lower the signal
Outline: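 Cells were plated, cultured 48 h, switched to serum-free induction medium, then dosed for 48 h (8 points, max 100 uM, 0.5% DMSO). RNA was isolated and PPP2R4 expression measured by TaqMan qRT-PCR.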

[2] = read-out: Phosphatase and tensin (PTEN), PTEN (gene 5728); test: LTEA_HepaRG_PTEN: Life Technologies and Expression Analysis (LTEA) Assay for Phosphatase and tensin (PTEN) using HepaRG (AID 2283523); conditions: mRNA level, 48 h; actives raise or lower the signal
Outline: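 Expression of PTEN is quantified in the human liver line HepaRG following two days of dosing (top concentration 100 uM, half-log dilutions, 0.5% DMSO). Values derive from bidirectional curve fitting relative to DMSO controls.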

[3] = read-out: solute carrier (SLC22A1), SLC22A1 (gene 6580); test: LTEA_HepaRG_SLC22A1: Life Technologies and Expression Analysis (LTEA) Assay for solute carrier (SLC22A1) using HepaRG (AID 2283524); conditions: mRNA level, 48 h; actives raise or lower the signal
Outline: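 Transcript induction or suppression of SLC22A1 in human HepaRG cultures is scored after 48 h chemical treatment, with DMSO (0.5%) as baseline for bidirectional fitting. Concentrations span eight half-log points topping at 100 uM.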

[4] = read-out: NAD(P)H dehydrogenase [quinone] 1 (NQO1), NQO1 (gene 1728); test: LTEA_HepaRG_NQO1: Life Technologies and Expression Analysis (LTEA) Assay for NAD(P)H dehydrogenase [quinone] 1 (NQO1) using HepaRG (AID 2283526); conditions: mRNA level, 48 h; actives raise or lower the signal
Outline: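 Transcript induction or suppression is quantified by qRT-PCR in human HepaRG liver cells dosed for 48 hours. Eight half-log concentrations topping at 100 uM are used, with 0.5% DMSO as vehicle and baseline.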

[5] = read-out: Nuclear factor erythroid 2-related factor 2 (Homo sapiens) (UniProt Q16236); test: LTEA_HepaRG_NFE2L2: Life Technologies and Expression Analysis (LTEA) Assay for Nuclear factor erythroid 2-related factor 2 (NFE2L2) Transcription Factor using HepaRG (AID 2283527); conditions: mRNA level, 48 h; actives raise or lower the signal
Outline: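 Human liver HepaRG line treated in duplicate for 48 h with an eight-point series topping at 100 uM. Gene expression of NFE2L2 by qRT-PCR, bidirectionally fitted against the vehicle control.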

[6] = read-out: succinate dehydrogenase complex iron sulfur subunit B (SDHB), SDHB (gene 6390); test: LTEA_HepaRG_SDHB: Life Technologies and Expression Analysis (LTEA) Assay for succinate dehydrogenase complex iron sulfur subunit B (SDHB) using HepaRG (AID 2283528); conditions: mRNA level, 48 h; actives raise or lower the signal
Outline: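 Readout is SDHB transcript level by qRT-PCR, normalised to three housekeeping genes and fitted bidirectionally against 0.5% DMSO vehicle. Human HepaRG cells were treated for 48 h at up to 100 uM.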

[7] = read-out: Signal transducer and activator of transcription 3 (Homo sapiens) (UniProt P40763); test: LTEA_HepaRG_STAT3: Life Technologies and Expression Analysis (LTEA) Assay for Signal transducer and activator of transcription (STAT3) using HepaRG (AID 2283529); conditions: mRNA level, 48 h; actives raise or lower the signal
Outline: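 In this transcriptional endpoint, HepaRG cultures receive test chemicals at up to 100 uM for 48 h, tested in duplicate. STAT3 mRNA is normalized to ACTB, GAPDH and POLR2A.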

[8] = read-out: solute carrier (SLCO1B1), SLCO1B1 (gene 10599); test: LTEA_HepaRG_SLCO1B1: Life Technologies and Expression Analysis (LTEA) Assay for solute carrier (SLCO1B1) using HepaRG (AID 2283530); conditions: mRNA level, 48 h; actives raise or lower the signal
Outline: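 HepaRG, serum-free induction medium, 48 h dosing, 8-pt half-log from 100 uM, 0.5% DMSO vehicle, duplicates. Readout: SLCO1B1 mRNA, qRT-PCR, ACTB/GAPDH/POLR2A normalization; up or down fit vs DMSO.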

[9] = read-out: sulfotransferase 2A1 (SULT2A1), SULT2A1 (gene 6822); test: LTEA_HepaRG_SULT2A1: Life Technologies and Expression Analysis (LTEA) Assay for sulfotransferase 2A1 (SULT2A1) using HepaRG (AID 2283531); conditions: mRNA level, 48 h; actives raise or lower the signal
Outline: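 Transcript levels of SULT2A1, quantified by qRT-PCR and normalized to three housekeeping genes, serve as the readout. Human HepaRG cultures receive test chemicals for 48 h at up to 100 uM in half-log steps, with 0.5% DMSO vehicle.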

[10] = read-out: Transforming Growth Factor (TGFA), TGFA (gene 7039); test: LTEA_HepaRG_TGFA: Life Technologies and Expression Analysis (LTEA) Assay for Transforming Growth Factor (TGFA) using HepaRG (AID 2283532); conditions: mRNA level, 48 h; actives raise or lower the signal
Outline: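 Gene expression of TGFA was quantified by qRT-PCR after human HepaRG cells were treated for 48 h with test chemicals (eight concentrations, highest 100 uM, 0.5% DMSO). Activity in either direction was fitted relative to DMSO.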

TIMP1, TIMP1 (gene 7076) = test: LTEA_HepaRG_TIMP1: Life Technologies and Expression Analysis (LTEA) Assay for TIMP1 using HepaRG (AID 2283534); conditions: mRNA level, 48 h; actives raise or lower the signal;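 note: TaqMan qRT-PCR signal normalized to ACTB GAPDH and POLR2A housekeeping genes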
Outline: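 Readout is TIMP1 mRNA level measured by qRT-PCR and normalized to three housekeeping genes. Human HepaRG cells were treated for 48 h in duplicate at eight concentrations up to 100 uM (0.5% DMSO); gain or loss fitted against DMSO.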

[11] = read-out: Tumor necrosis factor receptor 1 (TNFRSF1A), TNFRSF1A (gene 7132); test: LTEA_HepaRG_TNFRSF1A: Life Technologies and Expression Analysis (LTEA) Assay for Tumor necrosis factor receptor 1 (TNFRSF1A) using HepaRG (AID 2283535); conditions: mRNA level, 48 h; actives raise or lower the signal
Outline: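 Read-out is TNFRSF1A transcript level by TaqMan qRT-PCR, normalized to three housekeeping genes, scored as gain or loss of signal versus 0.5% DMSO. Human HepaRG cells received test chemicals for 48 h at up to 100 uM (half-log series).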

[12] = read-out: Thyroid Hormone Responsive (THRSP), THRSP (gene 7069); test: LTEA_HepaRG_THRSP: Life Technologies and Expression Analysis (LTEA) Assay for Thyroid Hormone Responsive (THRSP) using HepaRG (AID 2283536); conditions: mRNA level, 48 h; actives raise or lower the signal
Outline: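 Cell model: human HepaRG, approx. 100,000 cells/well, 0.5% DMSO vehicle. Exposure lasts 48 h; phenobarbital 1 mM serves as induction positive control. Gene expression is measured by qRT-PCR against three endogenous control genes.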

[13] = read-out: UDP glucuronosyltransferase (UGT1A1), UGT1A1 (gene 54658); test: LTEA_HepaRG_UGT1A1: Life Technologies and Expression Analysis (LTEA) Assay for UDP glucuronosyltransferase (UGT1A1) using HepaRG (AID 2283538); conditions: mRNA level, 48 h; actives raise or lower the signal
Outline: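 Cells are plated, cultured 48 h, switched to serum-free induction medium, then dosed 48 h at eight concentrations (max 100 uM, 0.5% DMSO). RNA is isolated and UGT1A1 expression measured by qRT-PCR; changes versus DMSO are fitted in both directions.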

[14] = read-out: UDP glucuronosyltransferase (UGT1A6), UGT1A6 (gene 54578); test: LTEA_HepaRG_UGT1A6: Life Technologies and Expression Analysis (LTEA) Assay for UDP glucuronosyltransferase (UGT1A6) using HepaRG (AID 2283539); conditions: mRNA level, 48 h; actives raise or lower the signal
Outline: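 HepaRG, 48 h post-plating switch to serum-free induction medium; chemical 48 h, 100 uM top, half-log x8, duplicate, 0.5% DMSO. Phenobarbital 1mM induction control. UGT1A6 mRNA by TaqMan qRT-PCR; gain/loss fit vs DMSO.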

[15] = read-out: X-box binding protein 1 (XBP1), XBP1 (gene 7494); test: LTEA_HepaRG_XBP1: Life Technologies and Expression Analysis (LTEA) Assay for X-box binding protein 1 (XBP1) using HepaRG (AID 2283540); conditions: mRNA level, 48 h; actives raise or lower the signal
Outline: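 Transcript levels of XBP1, measured by qRT-PCR and normalised to three housekeeping genes, were fitted bidirectionally relative to 0.5% DMSO controls. Human HepaRG cells received eight-point half-log dilutions from 100 uM for 48 h.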

[16] = LTEA_HepaRG_LDH_cytotoxicity: Cytotoxicity Assessment in the Life Technologies and Expression Analysis (LTEA) Assay (AID 2283563; active = hit-call score of the fitted dose curve at least 0.9, where 1 is the maximum)
Outline: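 Cells were thawed and plated for 48 h. Medium was then replaced with serum-free induction medium. Chemicals (8 half-log points, maximum 100 uM, 0.5% DMSO) were added in duplicate for 48 h, after which spent medium was assayed for LDH.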

[17] = ATG_XTT_Cytotoxicity: Cytotoxicity Assessment in the Attagene TRANS-FACTORIAL HepG2 Assay (AID 2283584; active = hit-call score of the fitted dose curve at least 0.9, where 1 is the maximum;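 for AC50: cells exposed to compound for 24 h before reading; active means loss of viability signal versus DMSO baseline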)
Outline: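 Cells: human HepG2, transiently transfected with MRTU reporter constructs. Exposure 24 h. Readout: XTT, cell number. Baseline/neg ctrl DMSO; loss-of-signal scored.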

Measured: AC50

Signal transducer and activator of transcription 3 (Homo sapiens), sequence (P40763 whole entry, looked up): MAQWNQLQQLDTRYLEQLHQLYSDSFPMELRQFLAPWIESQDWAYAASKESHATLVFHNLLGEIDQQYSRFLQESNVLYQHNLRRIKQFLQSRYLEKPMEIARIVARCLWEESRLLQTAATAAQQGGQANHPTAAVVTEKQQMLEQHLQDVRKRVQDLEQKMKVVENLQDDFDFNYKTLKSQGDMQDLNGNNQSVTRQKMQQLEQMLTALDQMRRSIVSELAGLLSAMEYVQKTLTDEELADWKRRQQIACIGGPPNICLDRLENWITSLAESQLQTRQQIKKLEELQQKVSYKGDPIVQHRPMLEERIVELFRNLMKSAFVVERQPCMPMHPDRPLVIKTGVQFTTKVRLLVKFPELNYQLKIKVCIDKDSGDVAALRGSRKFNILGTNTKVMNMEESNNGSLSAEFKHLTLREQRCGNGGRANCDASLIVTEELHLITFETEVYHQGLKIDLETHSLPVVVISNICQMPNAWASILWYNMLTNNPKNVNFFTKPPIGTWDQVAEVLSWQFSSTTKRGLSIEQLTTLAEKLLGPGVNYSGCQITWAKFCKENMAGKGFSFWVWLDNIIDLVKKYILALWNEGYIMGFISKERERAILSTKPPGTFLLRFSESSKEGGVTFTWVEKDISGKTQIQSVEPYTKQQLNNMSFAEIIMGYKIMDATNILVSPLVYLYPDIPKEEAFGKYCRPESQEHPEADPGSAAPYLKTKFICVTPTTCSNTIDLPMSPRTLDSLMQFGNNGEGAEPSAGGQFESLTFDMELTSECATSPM
Nuclear factor erythroid 2-related factor 2 (Homo sapiens), sequence (Q16236 whole entry, looked up): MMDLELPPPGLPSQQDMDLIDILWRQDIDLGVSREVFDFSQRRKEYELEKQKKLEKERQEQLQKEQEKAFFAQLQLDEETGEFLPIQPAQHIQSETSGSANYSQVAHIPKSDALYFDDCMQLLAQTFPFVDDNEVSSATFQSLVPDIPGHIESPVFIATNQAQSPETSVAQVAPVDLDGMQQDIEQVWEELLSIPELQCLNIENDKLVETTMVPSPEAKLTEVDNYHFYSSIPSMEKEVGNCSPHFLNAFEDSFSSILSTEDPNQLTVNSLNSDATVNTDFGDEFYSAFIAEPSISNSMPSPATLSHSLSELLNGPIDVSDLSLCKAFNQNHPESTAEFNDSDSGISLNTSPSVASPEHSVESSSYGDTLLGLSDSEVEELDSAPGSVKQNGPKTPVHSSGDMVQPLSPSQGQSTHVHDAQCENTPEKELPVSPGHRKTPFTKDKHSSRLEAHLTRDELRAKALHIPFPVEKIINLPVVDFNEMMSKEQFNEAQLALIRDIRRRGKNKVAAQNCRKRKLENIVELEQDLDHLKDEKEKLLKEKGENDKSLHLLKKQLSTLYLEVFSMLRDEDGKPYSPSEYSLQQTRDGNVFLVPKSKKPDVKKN

CC(C)(C)c1ccccc1O
active: [13] 4.14 µM
inactive: [1] | [2] | [3] | [4] | [5] | [6] | [7] | [8] | [9] | [10] | TIMP1, TIMP1 (gene 7076) | [11] | [12] | [14] | [15] | [16] | [17]

O=C1C=CC(=O)c2ccccc21
active: [17] 49.2 µM

CC(C)N(C(=O)CCl)c1ccccc1
active: [17] 31.2 µM

Fc1cccc(Cl)c1CCl
inactive: [17]

N#Cc1cccnc1
inactive: [1] | [2] | [3] | [4] | [5] | [6] | [7] | [8] | [9] | [10] | TIMP1, TIMP1 (gene 7076) | [11] | [12] | [13] | [14] | [15] | [16] | [17]

OCCN(CCO)CCO
inactive: [1] | [2] | [3] | [4] | [5] | [6] | [7] | [8] | [9] | [10] | TIMP1, TIMP1 (gene 7076) | [11] | [12] | [13] | [14] | [15] | [16] | [17]

C=CCc1ccccc1O
inactive: [17]

Cc1cc(C)cc(C)c1
inactive: [1] | [2] | [3] | [4] | [5] | [6] | [7] | [8] | [9] | [10] | TIMP1, TIMP1 (gene 7076) | [11] | [12] | [13] | [14] | [15] | [16] | [17]

Nc1ccc(N)cc1
inactive: [17]

O=C(CBr)c1ccc(O)cc1
inactive: [17]

NC(=O)CCl
inactive: [17]

CCCCCCCCCCCCc1cccc(S(=O)(=O)O)c1
active: [5] 45 µM | [10] 45 µM | [12] 66.9 µM | [13] 22.9 µM | [17] 139 µM
inactive: [1] | [2] | [3] | [4] | [6] | [7] | [8] | [9] | TIMP1, TIMP1 (gene 7076) | [11] | [14] | [15] | [16]

CNC(=O)N(C)c1nc2ccccc2s1
inactive: [17]

O=S(=O)(C(Cl)(Cl)Cl)C(Cl)(Cl)Cl
active: [17] 36.7 µM

ClCCN1CCOCC1
inactive: [17]

O=C(N[C@H]1CN2CCC1CC2)c1ccc2c(c1)OCCO2
inactive: [1] | [2] | [3] | [4] | [5] | [6] | [7] | [8] | [9] | [10] | TIMP1, TIMP1 (gene 7076) | [11] | [12] | [13] | [14] | [15] | [16]

C=C(C)C(=O)OCCCCOC(=O)C(=C)C
inactive: [17]
